“And” between values parts separate entries of the source, which are not always exact repeats. Equal values may be shown once. The whole screen tested about 290,000 compounds, of which about 2,700 (0.93%) were called active.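 The calls were made as follows: active = inhibition above the screen-wide mean plus 3 SD, computed separately per campaign (cut at about 16% in these data); inactive = the rest.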 Many of the other results were omitted from the sample, so actives are more common in it than they were.

The assay concerns Heat shock protein HSP 90 (rabbit reticulocyte lysate; luciferase refolding). The assay can be described thus: HSP90 inhibitors, primary screen, cell lysate, luminescence (AID 1789).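 Also: 0% = DMSO wells and 100% = 60 µM geldanamycin wells; inhibitors lower the luminescence because luciferase stays unfolded.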 The note with it: 3 h, at 5.6 µM, active compounds read high.
Consider `CCOc1ccc(N/C=C/C(=O)c2cc(OC)c(OC)c(OC)c2)cc1`, for which the inhibition was -0.12% (inactive).

As for `COc1ccc(-c2cn3ccsc3n2)cc1`, the inhibition is 6.4% (inactive).

Turning to `CC1CCN(CC(O)COc2ccc(C(=O)c3ccccc3)cc2)CC1` (stereo not drawn), the inhibition is -4.35% (inactive).

For `NS(=O)(=O)c1cccc(NC(=O)CSc2nc3ccccc3n2-c2ccccc2)c1`, the inhibition is 2.1% (inactive).

As to `Cn1cccc1-c1nc2ccccc2n1C`, the inhibition is 2.48% (inactive).

`CCN(CC)Cc1nc2sc(C)c(C)c2c(=O)[nH]1`: the inhibition is 2.4% (inactive).

Regarding `CCN(CC)CCN1C(=O)C(=O)/C(=C(/O)c2ccccc2)C1c1ccccc1F` (stereo not drawn), the inhibition is 1.61% (inactive).

For `Cc1ccnc(N2C(=O)c3ccccc3C2Nc2ccc3c(c2)OCCO3)c1` (stereo not drawn), the inhibition is 1.87% (inactive).

As for `CCn1cc(CN2CCC(C(=O)Nc3cccc(-c4cccc(Cl)c4)c3)CC2)cn1`, the inhibition is 7.07% (inactive).

Turning to `COc1ccc(N2CCN(C(=O)c3cn(C)c4ccc(S(=O)(=O)N5CCOCC5)cc4c3=O)CC2)cc1`, the inhibition is -3.81% (inactive).

Consider `CCOc1cccc(-n2nnnc2-c2ccc(OC)cc2)c1`, for which the inhibition is 1.88% (inactive).

Take `O=C1CCC([N+](=O)[O-])C(c2ccccc2Br)N1` (stereo not drawn): the inhibition is 78.7% (active).

On to `Cc1cccnc1CCNC(=O)C1CCC(=O)N(Cc2cccc(F)c2)C1` (stereo not drawn), for which the inhibition is -3.21% (inactive).

For the molecule `CC(=O)Oc1ccc2c(c1)C(=O)c1ccccc1C2=O`, the inhibition was 4.58% (inactive).

As to `Cc1ccc(-n2c(C)cc(C(=O)CN3C(=O)C(=O)N(C4CCCC4)C3=O)c2C)cc1`, the inhibition is -3.59% (inactive).

Consider `COc1ccc(N2C(=O)NC(NS(=O)(=O)c3ccc(Cl)cc3)(C(F)(F)F)C2=O)cc1` (stereo not drawn), for which the inhibition is 1.44% (inactive).

As to `CN(C)c1ccc(-n2cccc2/C=C2/SC(=Nc3ccc(F)cc3)NC2=O)cc1`, the inhibition is -2.27% (inactive).

On to `Cc1cc(=O)oc2cc(OCC(=O)N3CCN(c4ccc(F)cc4)CC3)c(Cl)cc12`, for which the inhibition is 0.58% (inactive).

In the case of `COc1ccc(N2CCN(C(=O)C3CCN(C(=O)c4ccccc4Cl)CC3)CC2)cc1`, the inhibition is 1.46% (inactive).

As to `Nc1cc(N2CCCCCC2)c2nonc2c1[N+](=O)[O-]`, the inhibition was 0.32% (inactive).

For the molecule `NC(=NC(=O)c1ccccc1)N1CCOCC1`, the inhibition was -2.45% (inactive).

As to `Cc1ccc(S(=O)(=O)N(CCCN(C)C)Cc2ccc3c(c2)OCO3)cc1`, the inhibition is -1.45% (inactive).

As for `Brc1ccc(-c2nnc(-c3ccccc3)o2)o1`, the inhibition is -0.79% (inactive).

Turning to `COc1ccc(NC(=O)/C(C#N)=C\c2cc(OC)c(OCc3ccc(C(=O)O)cc3)cc2Br)cc1`, the inhibition is -2.4% (inactive).

Consider `COc1ccc(/C=C/c2noc(-c3ccccc3OC(C)=O)n2)cc1`, for which the inhibition is 24.5% (active).

Regarding `Cc1ccc2c(=O)cc(C(=O)NCCc3ccc(S(N)(=O)=O)cc3)oc2c1C`, the inhibition is 0.5% (inactive).

`O=C(Nc1ccccc1)c1ccccc1NC(=O)C(F)(F)F`: the inhibition is -1.41% (inactive).

Consider `Cc1ccc(C(=O)OC(C)CN2CCOCC2)cc1` (stereo not drawn), for which the inhibition is -4.23% (inactive).

Turning to `Clc1ccc2nc(CSc3ccccc3)cn2c1`, the inhibition is 25.5% (active).

Consider `CCC(C)(C)n1nnnc1C(c1ccc(OC)c(OC)c1)N1CCN(C(=O)c2ccco2)CC1` (stereo not drawn), for which the inhibition is -0.49% (inactive).

`Cc1c(C(=O)N/N=C/c2ccccc2)[nH]c2c([N+](=O)[O-])cccc12`: the inhibition is 3.21% (inactive).

With `O=C(Oc1cccc(O)c1)C1CCCCC1`, the inhibition is 2.03% (inactive).

As for `O=C(OCCN=C1NS(=O)(=O)c2ccccc21)c1cccc([N+](=O)[O-])c1`, the inhibition is -0.96% (inactive).

Regarding `Cc1c(CNCCc2ccccc2)c(C(=O)O)c(C)n1-c1ccccc1`, the inhibition is 1.5% (inactive).

Turning to `Clc1ccc(Nc2nc(-c3cccs3)cs2)nc1`, the inhibition is 6.93% (inactive).

With `CCN(CC)CCn1c(N)c(S(=O)(=O)c2ccccc2)c2nc3ccccc3nc21`, the inhibition was 22.7% (active).

As for `CC(C)Cn1cnc2c1c(=O)n(CC(=O)NN)c(=O)n2Cc1ccccc1`, the inhibition was -0.47% (inactive).

Consider `C=CCN1CCN(C(=O)CCCc2ccccc2)CC1`, for which the inhibition is 39.7% (active).

Turning to `O=C(NCCCN1CCCC1=O)C(=O)NCC1OCCN1S(=O)(=O)c1ccc(Br)cc1` (stereo not drawn), the inhibition was -3.67% (inactive).

Turning to `CCOC(=O)CSc1nc2ccc(C)cc2[nH]1`, the inhibition was 1.44% (inactive).

On to `O=C(Nc1ccccc1)c1ccc(NC(=O)c2cccs2)cc1`, for which the inhibition was 1.79% (inactive).

With `CCCc1cc(=O)oc2c(C)c(OC(C)C(=O)NCC(O)c3ccccc3)ccc12` (stereo not drawn), the inhibition is -5.71% (inactive).

In the case of `C/C(=N\NC(=S)NC1CCCCC1)c1ccc(C)o1`, the inhibition was 19.9% (active).

For `CCS(=O)(=O)c1cc([N+](=O)[O-])c(Sc2ccccc2N)s1`, the inhibition was 20.8% (active).

On to `CCOc1ccc(OCC(=O)Nc2c3c(nn2C(C)(C)C)CS(=O)(=O)C3)cc1`, for which the inhibition is 4.2% (inactive).

For `Nc1ccc(-c2nnc(-c3ccccc3)o2)cc1`, the inhibition is 20.3% (active).

For `COc1ccc(C)cc1NC(=O)CNCc1cccs1`, the inhibition was 9.78% (inactive).

For the molecule `COc1ccc(Cl)cc1NC(=O)Cn1nc(-c2ccc(C)cc2)n(C)c1=S`, the inhibition is 17.9% (active).

Turning to `O=C(Cn1c[n+](CC(=O)c2ccc([N+](=O)[O-])cc2)cn1)c1ccc([N+](=O)[O-])cc1`, the inhibition was 17.4% (active) and 20.8% (active).

In the case of `O=[N+]([O-])c1ccc(F)cc1Oc1nc(-c2cccnc2)nc2ccccc12`, the inhibition is 2.73% (inactive).

Turning to `COc1ccc(N(CC(=O)NCC2CCCO2)C(=O)CCC(=O)Nc2nccs2)c(OC)c1` (stereo not drawn), the inhibition is 1.16% (inactive).

As for `COc1ccc(-c2nc(-c3ccccc3)no2)c(OC)c1`, the inhibition was 44.3% (active).

For `CC(=O)c1ccc(S(=O)(=O)N(C)CCCC(=O)N(C)Cc2ccccc2F)cc1`, the inhibition is 0.72% (inactive).

Turning to `Cc1cc(NC(=O)c2ccccc2C)no1`, the inhibition was 1.41% (inactive).

Turning to `Cc1nn(CC(=O)Nc2ccc(F)cc2)c(=O)c2ccccc12`, the inhibition is 31.8% (active).

Consider `COc1ccccc1CN1CCCC(N2CCN(c3ccc(F)cc3)CC2)C1` (stereo not drawn), for which the inhibition was -1.44% (inactive).

In the case of `CCOC(=O)CSc1nc(N2CCOCC2)c2c(c1C#N)CC(C(C)C)OC2` (stereo not drawn), the inhibition was 0.22% (inactive).

`CCOc1ccc(-c2nnc(-c3ccco3)o2)cc1`: the inhibition was 30.8% (active).

In the case of `O=C(Nc1ncc2c(n1)CC(c1ccco1)CC2=O)c1ccc(Cl)cc1` (stereo not drawn), the inhibition is 1.31% (inactive).

Regarding `CN1CCN(CCNC(=O)Nc2ccccc2[N+](=O)[O-])CC1`, the inhibition is -4.79% (inactive).

Turning to `COc1nc(-c2ccc(Cl)cc2)ccc1-c1noc(-c2cccs2)n1`, the inhibition is -4.45% (inactive).

For the molecule `COc1ccccc1CNS(=O)(=O)c1c(C)[nH]c(C)c1C(=O)N1CCCCC1`, the inhibition is -3% (inactive).

With `Cc1ccc(C(=O)O/N=C(\N)c2ccccn2)cc1Cl`, the inhibition was 42.5% (active).

As for `COc1cc(/C=N/NC(=O)c2ccc(N3CCCC3=O)cc2)ccc1O`, the inhibition was -0.72% (inactive).

Regarding `Cc1cc(C)nc(SCC(=O)c2ccc(Cl)cc2)n1`, the inhibition is -0.36% (inactive).

As for `COc1cc2ccccc2cc1C(=O)Nc1nc(C)c(C(C)=O)s1`, the inhibition is 10.7% (inactive).

As to `COc1cc(/C=C2/C(=O)NN(c3cccc(Cl)c3)C2=O)cc(Br)c1O`, the inhibition was 4.77% (inactive).

As to `COc1ccc(C)cc1NC(=O)CSc1ccc(Cl)cc1`, the inhibition was 1.35% (inactive).

For `CC(=O)Oc1ccc(-c2nc3c(C)cccc3c(=O)o2)cc1`, the inhibition is -3.74% (inactive).

Regarding `COc1ccc(CCNC(=O)C(=O)NCC2OCCN2S(=O)(=O)c2ccc(OC)c(C)c2)cc1` (stereo not drawn), the inhibition is 3.33% (inactive).

On to `Cc1cc(C(=O)Cn2cnc3cc([N+](=O)[O-])ccc3c2=O)c(C)n1CC1CCCO1` (stereo not drawn), for which the inhibition is -6.94% (inactive).

In the case of `O=C(CN1C(=O)c2ccccc2S1(=O)=O)NC1CCCCC1`, the inhibition was 0.8% (inactive).

For the molecule `CCCOc1cccc(C(=O)NCCCNC(=O)c2cccnc2)c1`, the inhibition was 3.77% (inactive).

For `CCCOc1ccc(C(=O)NCCc2ccccc2)cc1`, the inhibition was 20.7% (active).

With `CNC(=O)CN1C(=O)NC(c2ccccc2)(c2ccccc2)C1=O`, the inhibition was 3.3% (inactive).

For the molecule `O=C(CSc1cccc[n+]1[O-])c1ccc(-c2ccccc2)cc1`, the inhibition is -3.2% (inactive).

As to `Cn1c(-c2ccco2)nc2cc3ccccc3cc21`, the inhibition was 37.7% (active).

`O=C1c2ccccc2C(Nc2ccc3c(c2)OCCO3)N1Cc1ccco1` (stereo not drawn): the inhibition was 16.6% (active).

In the case of `Cc1ccc(/C=C2/SC(=S)N(CCC(=O)NCCCN3CCOCC3)C2=O)cc1`, the inhibition was -1.06% (inactive).

`O=C(OCc1ccc(Br)cc1)c1cccc(-c2nnc(-c3ccccc3)o2)c1`: the inhibition was 3.03% (inactive).

As for `Cc1ccc2c(C)c(C(=O)N(C)CCC3CCCCO3)oc2c1C` (stereo not drawn), the inhibition is -5.53% (inactive).

With `COc1ccc(NC(=O)C/C(C)=N/NC(=O)c2cnccn2)cc1Cl`, the inhibition was -1.56% (inactive).

Turning to `CCc1ccc(S(=O)(=O)N/N=C\c2ccc([N+](=O)[O-])o2)cc1`, the inhibition was -5.89% (inactive).

With `Cc1cccc(C(=O)OC(C)CN2CCN(C)CC2)c1` (stereo not drawn), the inhibition was 17.2% (active).

On to `O=C(c1cccc(Br)c1)N1CCN(C2=NS(=O)(=O)c3ccccc32)CC1`, for which the inhibition is -0.31% (inactive).

Consider `CCC(=C/c1sc2ccc3ccccc3c2[n+]1C)/C=C1\Sc2ccc3ccccc3c2N1C`, for which the inhibition was 19.1% (active).

In the case of `COc1cccc(/C=C2\C=C(c3ccc(C)cc3)OC2=O)c1OC(C)=O`, the inhibition was -2.84% (inactive).

On to `O=C(c1noc2c1CCCC2)N1CCc2ccccc2C1`, for which the inhibition was 3.28% (inactive).

Turning to `COc1ccc(-c2cn3cccnc3n2)cc1`, the inhibition is 0% (inactive).

As for `Cc1ccc(-n2cc3ccc([N+](=O)[O-])cc3n2)cc1`, the inhibition was 9.46% (inactive).

For `CN(Cc1ccccc1)C(=O)C(=O)c1cn(CC(=O)N2CCCC2)c2ccccc12`, the inhibition is -3.8% (inactive).

As for `Cc1cccc(C(=O)OC(C)CN2CCCC2)c1` (stereo not drawn), the inhibition was 0.74% (inactive).

`CCOC(=O)C1CCN(S(=O)(=O)c2c(C)noc2C)CC1`: the inhibition is -1.41% (inactive).

By inhibition is commonly meant the drop in the measured response relative to a control, in per cent.

For the origin of these results see PubChem BioAssay AID1789 (The Scripps Research Institute Molecular Screening Center, 2009).
